Reference: PubChem BioAssay (NCI)
The panel holds about 83,000 compounds, 20% with a hit somewhere; the sample as a whole holds those more often.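 Single-concentration screen, 48 h exposure, 96-well plates. Endpoint: percent growth. Below 10 = active.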 Activity calls are given as the source filed them.

Assays:
Experiment in all cases: NCI-60 one-dose screen, 48 h (100 = growth as untreated, 0 = no growth, -100 = all killed)
Settings in all cases: 10 µM unless noted
SR leukemia = system: SR leukemia
RPMI-8226 leukemia = system: RPMI-8226 leukemia
OVCAR-8 ovarian = system: OVCAR-8 ovarian
OVCAR-5 ovarian = system: OVCAR-5 ovarian
OVCAR-4 ovarian = system: OVCAR-4 ovarian
SK-OV-3 ovarian = system: SK-OV-3 ovarian
OVCAR-3 ovarian = system: OVCAR-3 ovarian
HS 578T breast = system: HS 578T breast
NCI/ADR-RES ovarian = system: NCI/ADR-RES ovarian
T-47D breast = system: T-47D breast
BT-549 breast = system: BT-549 breast
MDA-MB-435 melanoma = system: MDA-MB-435 melanoma
SW-620 colon = system: SW-620 colon
MCF7 breast = system: MCF7 breast
HCT-116 colon = system: HCT-116 colon
HCC-2998 colon = system: HCC-2998 colon
KM12 colon = system: KM12 colon

Measured: growth

COc1cccc(C2=NN(C(C)=O)C(c3cc(OC)c(OC)c(OC)c3)C2)c1 (centres undefined)
active: SR leukemia -6.23% | RPMI-8226 leukemia 4.18% | BT-549 breast 7.16% | MDA-MB-435 melanoma -28.2% | MCF7 breast 3.81%
inactive: OVCAR-8 ovarian 37.5% | OVCAR-5 ovarian 58.3% | OVCAR-4 ovarian 48.5% | SK-OV-3 ovarian 30.4% | OVCAR-3 ovarian 33.1% | HS 578T breast 15.4% | NCI/ADR-RES ovarian 19% | T-47D breast 35.2% | SW-620 colon 17.3% | HCT-116 colon 26.9% | HCC-2998 colon 15.7% | KM12 colon 35.9%

COc1ccc(OC)c(CCn2cncc2-c2c[nH]c3cc(Br)ccc23)c1
active: T-47D breast 6.48%
inactive: SR leukemia 13.6% | RPMI-8226 leukemia 16.7% | OVCAR-8 ovarian 24.7% | OVCAR-5 ovarian 79.5% | OVCAR-4 ovarian 21.6% | SK-OV-3 ovarian 38.8% | OVCAR-3 ovarian 32.7% | HS 578T breast 59.8% | NCI/ADR-RES ovarian 19.4% | BT-549 breast 14.1% | MDA-MB-435 melanoma 11.8% | SW-620 colon 33.7% | MCF7 breast 17.2% | HCT-116 colon 23.6% | HCC-2998 colon 69.6% | KM12 colon 41.7%

COc1ccc(CNC(=O)c2c(C)n([O-])c3ccccc3[n+]2=O)cc1
inactive: SR leukemia 97.4% | RPMI-8226 leukemia 96.3% | OVCAR-8 ovarian 96.5% | OVCAR-5 ovarian 89.9% | OVCAR-4 ovarian 97.7% | SK-OV-3 ovarian 99.3% | OVCAR-3 ovarian 115% | HS 578T breast 111% | NCI/ADR-RES ovarian 54.2% | T-47D breast 81.3% | BT-549 breast 76.8% | MDA-MB-435 melanoma 124% | SW-620 colon 108% | MCF7 breast 91% | HCT-116 colon 97.9% | KM12 colon 131%

NC(=O)NS(=O)(=O)c1ccc(N2N=C(C(F)(F)F)CC2c2cc(C(F)(F)F)cc(C(F)(F)F)c2)cc1 (centres undefined)
inactive: SR leukemia 66.2% | OVCAR-8 ovarian 79.8% | OVCAR-5 ovarian 85.7% | OVCAR-4 ovarian 69.7% | SK-OV-3 ovarian 93% | OVCAR-3 ovarian 69.7% | HS 578T breast 66.5% | NCI/ADR-RES ovarian 77% | T-47D breast 72.4% | BT-549 breast 98% | MDA-MB-435 melanoma 40% | SW-620 colon 82.6% | HCT-116 colon 55.9% | HCC-2998 colon 88.2% | KM12 colon 71%
active: RPMI-8226 leukemia 2.36%

O=C(COc1cccc(/C=C2\Oc3ccc4ccccc4c3C2=O)c1)c1ccc(Cl)cc1
active: BT-549 breast 3.5%
inactive: SR leukemia 51.6% | RPMI-8226 leukemia 67.9% | OVCAR-8 ovarian 80% | OVCAR-5 ovarian 108% | OVCAR-4 ovarian 85.3% | SK-OV-3 ovarian 95.6% | OVCAR-3 ovarian 93.8% | HS 578T breast 92.8% | NCI/ADR-RES ovarian 100% | T-47D breast 62.6% | MDA-MB-435 melanoma 96.1% | SW-620 colon 36% | MCF7 breast 63.9% | HCT-116 colon 41.7% | HCC-2998 colon 87.5% | KM12 colon 96.5%

O=CN1N=C(c2ccc(Nc3ccnc4cc(Cl)ccc34)cc2)CC1c1ccc(Cl)cc1 (centres undefined)
active: SR leukemia -23.3% | RPMI-8226 leukemia 4.55% | SK-OV-3 ovarian 4.28% | OVCAR-3 ovarian -24.1% | NCI/ADR-RES ovarian 0.514% | MDA-MB-435 melanoma -19.6% | HCC-2998 colon -20.4% | KM12 colon 9.13%
inactive: OVCAR-8 ovarian 33.1% | OVCAR-5 ovarian 41.9% | OVCAR-4 ovarian 38.1% | HS 578T breast 28.1% | T-47D breast 23.1% | BT-549 breast 55.3% | SW-620 colon 32.9% | MCF7 breast 18.4% | HCT-116 colon 11.7%

Cc1cc(C)nc(NS(=O)(=O)c2ccc(Nc3nc4nc(SCc5ccccc5)nc(-c5ccc(O)cc5)c4c(=O)[nH]3)cc2)n1
inactive: SR leukemia 85.7% | RPMI-8226 leukemia 66.7% | OVCAR-8 ovarian 97% | OVCAR-5 ovarian 96.2% | OVCAR-4 ovarian 104% | SK-OV-3 ovarian 94.9% | OVCAR-3 ovarian 120% | HS 578T breast 103% | NCI/ADR-RES ovarian 97.3% | T-47D breast 79.1% | BT-549 breast 107% | MDA-MB-435 melanoma 94.9% | SW-620 colon 101% | MCF7 breast 104% | HCC-2998 colon 100% | KM12 colon 107%

COc1ccc2c(c1)CC/C(=C\c1ccc(OCC(=O)Nc3nc4ccccc4s3)cc1)C2=O
inactive: SR leukemia 68.4% | RPMI-8226 leukemia 85.4% | OVCAR-8 ovarian 98.3% | OVCAR-5 ovarian 87.8% | OVCAR-4 ovarian 102% | SK-OV-3 ovarian 104% | OVCAR-3 ovarian 116% | HS 578T breast 73.5% | NCI/ADR-RES ovarian 102% | T-47D breast 88.3% | BT-549 breast 83.6% | MDA-MB-435 melanoma 100% | SW-620 colon 93.9% | MCF7 breast 98.4% | HCT-116 colon 89.1% | HCC-2998 colon 87.6% | KM12 colon 108%

Cc1ccc(C2=Nc3c(ccc4c(C)c(C)c(=O)oc34)OC2)cc1
inactive: SR leukemia 103% | RPMI-8226 leukemia 94.4% | OVCAR-8 ovarian 98.6% | OVCAR-5 ovarian 103% | OVCAR-4 ovarian 116% | SK-OV-3 ovarian 106% | OVCAR-3 ovarian 107% | HS 578T breast 110% | NCI/ADR-RES ovarian 97.3% | T-47D breast 89.8% | BT-549 breast 94% | MDA-MB-435 melanoma 104% | SW-620 colon 108% | MCF7 breast 115% | HCT-116 colon 95.5% | HCC-2998 colon 96.1% | KM12 colon 97.8%

COC(=O)[C@H](Cc1cn(C)cn1)NC(=O)[C@H](C)NC(=O)Nc1cc(C(F)(F)F)cc(C(F)(F)F)c1
active: SR leukemia -31.1% [100 µM] | RPMI-8226 leukemia -31.7% [100 µM] | OVCAR-8 ovarian -68.1% [100 µM] | OVCAR-5 ovarian -43.8% [100 µM] | OVCAR-4 ovarian -58.3% [100 µM] | SK-OV-3 ovarian -97.5% [100 µM] | OVCAR-3 ovarian -89.4% [100 µM] | HS 578T breast -1.05% [100 µM] | T-47D breast -58.7% [100 µM] | BT-549 breast -91.6% [100 µM] | MDA-MB-435 melanoma -86.7% [100 µM] | SW-620 colon -27.4% [100 µM] | MCF7 breast -60% [100 µM] | HCT-116 colon -84.2% [100 µM] | HCC-2998 colon -88.9% [100 µM] | KM12 colon -70.8% [100 µM]
inactive: NCI/ADR-RES ovarian 79.3% [100 µM]

CCc1ccc(-c2nc(SCC(=O)NC3CCCCC3)n[nH]2)cc1
inactive: SR leukemia 12.6% | RPMI-8226 leukemia 32.8% | OVCAR-8 ovarian 70% | OVCAR-5 ovarian 94.2% | OVCAR-4 ovarian 72.6% | SK-OV-3 ovarian 84.8% | OVCAR-3 ovarian 64% | HS 578T breast 74.6% | NCI/ADR-RES ovarian 75.4% | T-47D breast 81.7% | BT-549 breast 84.6% | MDA-MB-435 melanoma 59.2% | SW-620 colon 80.5% | MCF7 breast 88.8% | HCT-116 colon 74.2% | HCC-2998 colon 76.3% | KM12 colon 82.2%

COc1ccc2cc(-c3nc4ccccc4[nH]3)c(=O)oc2c1
inactive: SR leukemia 36.5% | RPMI-8226 leukemia 115% | OVCAR-8 ovarian 101% | OVCAR-5 ovarian 101% | OVCAR-4 ovarian 99.3% | SK-OV-3 ovarian 104% | OVCAR-3 ovarian 106% | HS 578T breast 125% | NCI/ADR-RES ovarian 93% | T-47D breast 92.9% | BT-549 breast 101% | MDA-MB-435 melanoma 108% | SW-620 colon 95.5% | MCF7 breast 89.3% | HCT-116 colon 93% | HCC-2998 colon 78.3% | KM12 colon 93.8%

O=[N+]([O-])c1cc([N+](=O)[O-])c(N2CCCC2)cc1NN=C(c1ccc(O)cc1)c1ccc(O)cc1
active: OVCAR-8 ovarian -45.4% | T-47D breast -7.05% | MCF7 breast 9.54% | HCT-116 colon 8% | HCC-2998 colon 4.45%
inactive: SR leukemia 77.1% | RPMI-8226 leukemia 82.2% | OVCAR-5 ovarian 38.2% | OVCAR-4 ovarian 81.6% | SK-OV-3 ovarian 39.9% | OVCAR-3 ovarian 89.8% | HS 578T breast 137% | NCI/ADR-RES ovarian 33.6% | BT-549 breast 86.6% | MDA-MB-435 melanoma 76.1% | SW-620 colon 107% | KM12 colon 85.7%

C[C@H]1c2cccc(O)c2C(O)=C2C(=O)[C@]3(O)C(O)=C(C(N)=O)C(=O)[C@@H](N(C)C)[C@@H]3[C@@H](O)[C@@H]21
inactive: SR leukemia 30% | RPMI-8226 leukemia 27% | OVCAR-8 ovarian 33.5% | OVCAR-5 ovarian 78.4% | OVCAR-4 ovarian 66.8% | SK-OV-3 ovarian 70.2% | OVCAR-3 ovarian 49% | HS 578T breast 69.8% | NCI/ADR-RES ovarian 66% | T-47D breast 53.1% | BT-549 breast 33.8% | MDA-MB-435 melanoma 50.7% | SW-620 colon 65.9% | MCF7 breast 58.9% | HCT-116 colon 18.6% | HCC-2998 colon 27.1% | KM12 colon 54.1%

COc1ccc2c(c1)c(CC(=O)[Se]C)c(C)n2C(=O)c1ccc(Cl)cc1
inactive: SR leukemia 13.4% | RPMI-8226 leukemia 62.6% | OVCAR-5 ovarian 36.8% | OVCAR-4 ovarian 37.2% | SK-OV-3 ovarian 40.7% | T-47D breast 80.6% | SW-620 colon 29.9% | MCF7 breast 16% | HCC-2998 colon 68.8% | KM12 colon 61.6%
active: OVCAR-8 ovarian -46.9% | OVCAR-3 ovarian -12.4% | HS 578T breast 8.49% | NCI/ADR-RES ovarian 3.71% | BT-549 breast -80.8% | MDA-MB-435 melanoma -20% | HCT-116 colon 0.342%

O=c1oc2c(cc1-c1ccc([N+](=O)[O-])cc1)C(O)Oc1ccccc1-2 (centres undefined)
inactive: SR leukemia 56.2% | RPMI-8226 leukemia 50.2% | OVCAR-8 ovarian 94.7% | OVCAR-5 ovarian 82.1% | OVCAR-4 ovarian 86.4% | SK-OV-3 ovarian 99.6% | OVCAR-3 ovarian 111% | HS 578T breast 102% | NCI/ADR-RES ovarian 72.2% | T-47D breast 75.3% | BT-549 breast 97.1% | MDA-MB-435 melanoma 89.3% | SW-620 colon 91.9% | MCF7 breast 90.8% | HCT-116 colon 94.8% | HCC-2998 colon 94.3% | KM12 colon 95.4%
